# Bioassay records deposited in PubChem by several laboratories.
# IDE cell inh – inhibits human insulin-degrading enzyme in HEK cells | 320,000 tested, 0.41% active | inhibition, % at 5.59 µM | FAbetaB cleavage, fluorescence polarization;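 active = percent inhibition above the average of all tested compounds plus 3 SD, set per screening campaign, cut at about 16% in these data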;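 also: IDE supplied by intact live HEK cells; FP after avidin binding of uncleaved biotin substrate so inhibition keeps polarization high; 0% = DMSO wells and 100% = 60 µM reference IDE inhibitor Ii1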
# TPT1 inh – C. albicans TPT1 enzyme inhibition; recombinant caTPT1, FP RNA substrate dephosphorylation; 300,000 tested, 0.81% active; inhibition, % at 5 µM;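 active = inhibition above the mean of all tested compounds plus 3 SD, set per screening campaign, cut at about 24% in these data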;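 also: plate controls were DMSO alone for no effect and ferristatin control at 100 nM for full effect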
# HNF4A DNA FP – change in binding of human HNF4 alpha to DNA | HNF4a-FITC DNA binding, fluorescence polarization, 1 h | P41235 | AID 1224865 | 360,000 tested, 0.3% active | activity change, % at 10 µM; in the data active = activity change above about 30%, passing the limit was not always enough
# Target sequence (P41235 whole entry, looked up): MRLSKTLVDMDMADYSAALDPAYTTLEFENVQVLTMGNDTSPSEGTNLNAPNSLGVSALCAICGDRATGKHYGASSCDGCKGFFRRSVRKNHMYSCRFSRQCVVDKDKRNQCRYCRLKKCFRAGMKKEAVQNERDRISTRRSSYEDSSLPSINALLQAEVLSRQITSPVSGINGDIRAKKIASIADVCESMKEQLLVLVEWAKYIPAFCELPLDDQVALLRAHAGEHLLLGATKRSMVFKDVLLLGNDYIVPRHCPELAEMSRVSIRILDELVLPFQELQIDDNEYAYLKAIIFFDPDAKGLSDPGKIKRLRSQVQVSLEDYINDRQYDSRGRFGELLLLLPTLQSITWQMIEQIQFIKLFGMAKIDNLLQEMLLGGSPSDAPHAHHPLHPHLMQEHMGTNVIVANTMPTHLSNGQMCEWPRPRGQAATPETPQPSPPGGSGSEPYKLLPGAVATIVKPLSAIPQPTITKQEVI
# CRFBP-R2 agonist – agonists of human CRF-binding protein/CRF-R2 receptor complex. HEK293 CRF-R2/CRF-BP, calcium dye fluorescence (FLIPR); percent of saturating CRF peptide response. activation, % at 13.2 µM. 350,000 tested, 0.46% active. AID 588473;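 active = activation of at least 50%, plus an integration ratio under a set limit after plate pattern correction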;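 also: plate controls were neutral control wells without compound for no effect and CRF at EC100 for full effect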
# IDE cell activ – boosts human insulin-degrading enzyme activity in HEK cells; activation, % at 5.96 µM; P14735; 340,000 tested, 0.073% active; FAbeta-B cleavage, fluorescence polarization; 0% vehicle, 100% cell-free pure enzyme wells;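 active = activation above the mean of all tested compounds plus 3 SD, set per screening campaign, cut at about 17% in these data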
# TPT1 inh confirm – confirmation of Candida albicans TPT1 inhibitors. shares compounds with TPT1 inh. recombinant caTPT1, fluorescence polarization, RNase T1 coupled. inhibition, % at 5 µM. 2,400 tested, 74% active. AID 2149;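 active = inhibition above the primary screen limit, the mean inhibition of all tested compounds plus 3 SD, cut at about 25% in these data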
# RNase T1 counter – RNase T1 inhibition in TPT1 counter-screen. shares compounds with TPT1 inh. RNase T1 cleavage, fluorescence polarization, 1536-well. inhibition, % at 5 µM. 2,400 tested, 83% active. AID 2153;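 active = inhibition above the solvent-only control well mean plus 3 SD, limit set per screening run, cut at about 23% in these data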;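 also: plate controls were DMSO wells with enzyme for no effect and wells without RNase T1 for full effect; inhibitors block cleavage so intact labeled substrate keeps polarization high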
# Target sequence (P00651 whole entry, looked up): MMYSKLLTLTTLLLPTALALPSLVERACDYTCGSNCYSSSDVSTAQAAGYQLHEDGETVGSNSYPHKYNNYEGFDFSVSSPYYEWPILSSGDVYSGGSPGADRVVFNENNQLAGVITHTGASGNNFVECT
# Numbers without * were called inactive; · = no result shown; + = active, no number. A selection: hits, their analogues and other compounds. The true share with any hit is near 1.4%.
SMILES,IDE cell inh,TPT1 inh,HNF4A DNA FP,CRFBP-R2 agonist,IDE cell activ,TPT1 inh confirm,RNase T1 counter
CCOc1cc(/C=C2\C(=O)N(c3nc(-c4ccc(Br)cc4)cs3)N=C2c2ccccc2)ccc1O,-3.2,41.3*,-11.9,-0.9,-2.9,99.7*,103.7*
CC(=O)c1cccc(NS(=O)(=O)c2ccc(-c3cnc(C4CC4)o3)cc2)c1,-1.4,28.3*,0.9,0.0,0.6,7.0,9.4
CC(C)C(=O)Nc1nnc(SCC(=O)NCc2cccs2)s1,4.5,31.5*,-3.6,-1.1,1.2,1.3,1.9
Cc1cccc(N2C(=O)N3[C@H]4c5ccccc5OC[C@@H]4[C@@H](c4ccccc4)[C@@]3(C)C2=O)c1,0.5,·,2.2,3.7,5.9,·,·
C#CCOCCOCCOCCNc1nc(N2CCN(C(=O)CCCCCCCCCCNC(=O)[C@@H](CCSC)n3cc(CCO)nn3)CC2)nc(N2CCN(C(=O)CCCCCCCCCCNC(=O)[C@H](CCC(=O)O)n3cc(CCCCCN)nn3)CC2)n1,9.4,-1.0,5.1,-0.2,4.2,·,·
CC(C)c1ccc(N=C2NN=C(c3cccs3)CS2)cc1,3.5,40.2*,27.1,1.6,4.9,42.1*,50.2*
Cc1cccc(N2CCN(C(=O)CCCn3c(=O)[nH]c4ccsc4c3=O)CC2C)c1 (configuration not stated),2.5,-1.5,4.6,0.6,1.9,·,·
Cn1c(-c2c(N)n(-c3ccccc3)c3nc4ccccc4nc23)nc2ccccc21,1.1,40.4*,8.2,85.8*,3.4,42.7*,52.3*
Cc1ccc(NC2CCCN(C(=O)c3cccc4nccnc34)C2)cc1C (configuration not stated),6.3,0.2,-3.8,-1.1,0.2,·,·
CC(=O)c1c(N2CCN(c3ccccc3)CC2)nc(=S)n(-c2ccccc2)c1C,6.4,77.6*,12.9,25.6,-1.6,25.9*,35.2*
COc1ccc(/C=C/C(=O)OCC(=O)N2c3ccccc3CC2C)c(OC)c1 (configuration not stated),·,·,1.8,-2.0,·,·,·
CCN(CC(=O)N1CCOCC1)S(=O)(=O)c1ccccc1,-3.9,0.5,-0.4,-0.4,-3.8,·,·
CC1CCCN(S(=O)(=O)c2ccc(C(=O)Nc3sc4c(c3C(N)=O)CCN(C)C4)cc2)C1 (configuration not stated),6.6,73.5*,19.3,32.7,1.0,64.1*,71.3*
O=C(CNS(=O)(=O)c1cccc2nsnc12)NCCc1ccccc1,3.1,1.8,3.1,-1.5,4.5,·,·
COc1cc(NC(=O)C2CCN(c3cnccn3)CC2)cc(OC)c1OC,2.0,-1.8,2.8,-0.6,1.2,·,·
NNc1nc2c(-c3ccc(Cl)cc3)nnn2c2ccccc12,-0.6,39.2*,39.2*,1.6,6.0,23.2,28.6*
CCOP(=O)(OCC)c1nc(-c2ccccc2)oc1N1CCCCC1,6.1,-6.2,0.7,-1.7,4.3,·,·
O=C(NNC(=S)NC(=O)c1cccc([N+](=O)[O-])c1)c1ccc(O)cc1,10.7,4.0,2.9,0.2,-2.1,·,·
Cc1ccc(N/C=C/C(=O)c2sc(-c3ccccc3)nc2C)cc1,0.5,38.8*,11.2,8.2,-2.0,37.8*,46.8*
COc1ccc(CN2C(=O)C(CC(=O)NCc3cccc4ccccc34)CC(C(=O)N(C(C)C)C(C)C)=C2C)cc1 (configuration not stated),·,·,2.4,·,·,·,·
Clc1ccc(Cn2c(/C=C/c3ccco3)nc3ccccc32)cc1,2.1,29.1*,25.4,33.1,0.1,33.7*,46.4*
CN(C)CCNc1cccc2sc3ccc(O)cc3c(=O)c12,·,·,27.5,·,·,·,·
CC(=O)c1ccc(-c2ccc(/C=C(/Sc3n[nH]c(C)n3)C(=O)O)o2)cc1,5.2,77.7*,25.1,6.2,-4.0,79.1*,91.2*
Nc1ncncc1-c1ccccc1Cl,·,·,1.5,2.6,5.4,·,·
Nc1c(CNCc2nnn(Cc3ccccc3)c2N)nnn1Cc1ccccc1,·,·,-1.3,-0.8,·,·,·
SMILES,IDE cell inh,TPT1 inh,HNF4A DNA FP,CRFBP-R2 agonist,IDE cell activ,TPT1 inh confirm,RNase T1 counter
Cc1ccc(Cn2c(/C=C/c3ccco3)nc3ccccc32)cc1,1.7,20.2,29.1,30.2,1.0,·,·
Cc1cccc2cc3c(N)c(C(=O)N4CCOCC4)sc3nc12,-1.0,0.9,2.3,-4.0,-1.8,·,·
CC(=O)N(c1ccc2oc(=O)sc2c1)S(=O)(=O)c1cccs1,15.8,0.1,-0.7,-1.3,-17.3,·,·
CC(=O)c1cc(NC(=O)c2ccc(C)cc2)c(=O)oc1/C=C/N(C)C,11.8,156.1*,96.0*,122.8*,-35.0,133.6*,135.0*
COc1ccc(C(=O)c2c(N)sc3c2CCN(C(=O)OC(C)(C)C)C3)cc1,6.2,30.2*,11.9,2.5,·,13.4,21.9*
COc1cc(N2CCCC2)c(OC)cc1/C=C(/C#N)c1cccc(F)c1,17.0*,143.5*,89.1,46.6,-16.2,145.2*,140.3*
O=C(O)c1cc2c(ncc3c(=O)n(-c4ccccc4)[nH]c32)s1,·,·,-1.4,·,·,·,·
Cc1csc2c(N3CCN(C(=O)Nc4ccccc4)CC3)ncnc12,12.0,-1.8,2.3,-0.5,-14.1,·,·
CN1CCN(C(=O)/C(=C/c2ccc(F)cc2)NC(=O)c2ccccc2)CC1,3.4,-0.2,0.2,-0.3,4.6,·,·
COc1ccc(OCC(=O)N/N=C(\C)c2ccc(OC)cc2)cc1,2.9,-1.4,-0.2,-0.5,-3.5,·,·
CC(=Nc1ccc(C)cc1C)c1sc2ccccc2c1O,6.4,55.4*,20.9,31.5,-10.2,78.9*,93.5*
COc1ccc(NC2=Nc3cccc4cccc2c34)cc1,-3.0,26.2*,14.9,0.0,-2.0,37.2*,48.5*
CCN1CCc2c(sc(NC(=O)c3ccc(S(=O)(=O)N4CCOCC4)cc3)c2C(N)=O)C1,6.6,9.3,5.8,2.1,0.2,·,·
O=C(Nc1sccc1C(=O)NCc1ccco1)c1cccnc1,1.0,24.3*,9.1,-0.2,1.2,42.3*,55.6*
CN(C)c1ccc(/C=C/C=C2/SC(=S)N(c3ccccc3)C2=O)cc1,10.8,104.1*,57.4*,0.3,-3.7,70.6*,80.9*
COc1ccc(C2C=C(c3ccc(C)cc3)Nc3ncnn32)cc1 (configuration not stated),·,·,1.4,2.0,-3.0,·,·
Cc1ccc(NC(=O)C(C)SCc2nc3sc4c(c3c(=O)[nH]2)CCCC4)nc1 (configuration not stated),0.5,26.0*,13.5,4.0,-1.2,36.9*,44.7*
COc1cccc(C2=CC(c3ccc(N(C)C)cc3)n3ncnc3N2)c1 (configuration not stated),18.2*,38.2*,·,·,·,33.8*,42.9*
Cc1cccc(N)c1-c1c(C)cccc1N,-1.8,0.4,2.6,-1.7,2.4,·,·
COc1ccc(C(=O)/C=C2\NCCc3cc(OC)c(OC)cc32)cc1OC,5.0,53.2*,10.8,-2.9,-1.7,18.2,25.1*
COc1ccc(/C=C2/CC/C(=C\c3ccc(OC)c(OC)c3OC)C2=O)c(OC)c1OC,5.8,24.4*,4.9,52.2*,2.1,36.5*,42.7*
